Only some compounds are listed: those with a hit (about 3.6% of all), similar ones and a draw of the others.
TRHR PAM = allosteric enhancers of human TRH receptor; P34981; TRHR cells, fluo-8 calcium fluorescence, EC20 TRH enhancement; enhancement, % at 2 µM; 360,000 compounds, 0.66% hits; AID 493056; in the data active = enhancement above about 30%; also: 0% is about no effect
Target sequence (P34981 whole entry, looked up): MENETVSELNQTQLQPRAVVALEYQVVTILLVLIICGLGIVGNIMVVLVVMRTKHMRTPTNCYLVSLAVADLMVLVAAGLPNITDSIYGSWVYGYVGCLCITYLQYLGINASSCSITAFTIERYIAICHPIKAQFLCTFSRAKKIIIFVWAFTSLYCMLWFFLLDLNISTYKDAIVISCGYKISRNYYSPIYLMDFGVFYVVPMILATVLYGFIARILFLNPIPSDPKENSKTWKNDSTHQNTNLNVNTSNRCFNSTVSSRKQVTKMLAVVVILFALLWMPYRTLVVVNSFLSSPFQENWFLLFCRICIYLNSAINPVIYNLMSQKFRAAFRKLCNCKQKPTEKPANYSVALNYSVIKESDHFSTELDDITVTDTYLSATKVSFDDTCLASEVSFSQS
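Enhancer read-out: after compound pinning and an initial kinetic agonist-mode read, an EC20 of TRH (10 nM final) was injected and fluo-8 calcium signal (Ex 480/Em 530) followed at 1 s/cycle for 100 cycles in TRHR-expressing cells.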
D1 antagonist = antagonists of human D1 dopamine receptor | 360,000 compounds, 3.2% hits | P21728 | activity change, negative = inhibition, % at 10 µM | AID 504652 | HEK293 TREx D1 cells, calcium flux, dopamine EC80; active compounds read low; in the data active = activity change below about -30%; also: % is scaled to controls: 0 for no effect and ±100 for the full control effect
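HEK293 T-REx cells expressing inducible, force-coupled D1 receptor; no-wash Ca dye, 30–90 min RT. Cmpd → 180 s read at 1 Hz → EC80 DA → 180 s read.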
D1 PAM = potentiators of human D1 dopamine receptor; potentiation, % at 10 µM; AID 504651; HEK293 TREx D1 cells, calcium flux, dopamine EC20 potentiation; P21728; 360,000 compounds, 0.036% hits; in the data active = potentiation above about 30%; also: 0% is about no effect
LDHA block = inhibitors of human lactate dehydrogenase A; purified LDHA, NADH/diaphorase-resazurin fluorescence; active compounds read low; activity change, % (values are at about 110 or 230 µM); 480,000 compounds, 0.15% hits; in the data active = activity change below about -30%;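 also: plate controls were DMSO wells for no effect and wells without enzyme for full effect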
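Remaining NADH was detected by diaphorase (0.133 mg/mL) converting 37 µM resazurin to fluorescent resorufin, read at 0 and 20 minutes. The preceding 5-minute room-temperature reaction used 2 nM LDHA, 0.2 mM sodium pyruvate and 0.06 mM NADH at pH 7.4.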
TRHR ag = agonists of human TRH receptor; TRHR cells, calcium flux fluo-8, FDSS agonist mode; activation, % at 2 µM; 360,000 compounds, 0.18% hits; P34981; also: 0% is about no effect
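In this calcium-flux screen, cells bearing human TRHR are dye-loaded with fluo-8, baselined for 10 cycles, then exposed to library compounds; positive kinetic calcium responses during the agonist phase mark hits, with TRH as control.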
D1 agonist = agonists of human D1 dopamine receptor; P21728; HEK293 T-REx D1 cells, calcium flux, agonist mode; activation, % at 2 µM; 360,000 compounds, 1% hits; also: 0% is about no effect
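Agonism was scored from calcium flux recorded over 180 s (1 read/s) after pintool compound addition, following a 10-cycle baseline. Cells were inducible force-coupled HEK293 TREx D1, plated overnight at 30 C and loaded with no-wash calcium dye.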
* hit, by the source's call; / = no result shown; ! = not confirmed by another sample. Rule as the data show it, unless noted: active = activation above about 30%; inactive = the rest.

SMILES	TRHR PAM	D1 antagonist	D1 PAM	LDHA block	TRHR ag	D1 agonist
Cc1ccc2nc(-c3ccc(C)c(C)c3)cc(C(=O)O)c2c1	/	/	/	-6.6	/	/
CN(CC(=O)NC1CCCCNC1=O)Cc1ccc(F)cc1F (stereo unspecified)	/	/	/	9.4	/	/
COc1ccc(C2=CC(=O)N(Nc3ccccc3)C2=O)cc1	2.2	18.8	-5.1	-17.2	1.8	5.3
COc1ccc(CCNC(=O)CN(c2cc(OC)ccc2OC)S(=O)(=O)c2ccccc2)cc1	-4.0	-4.5	2.6	-4.1	-0.7	0.3
NS(=O)(=O)c1ccc(CCNC(=O)c2cccc([N+](=O)[O-])c2)cc1	-3.0	4.7	-1.6	-8.8	1.6	0.7
Cc1ccc(C2CC(c3cccs3)=NN2S(=O)(=O)c2ccc(C)cc2)cc1 (stereo unspecified)	0.6	-33.0*	-0.9	0.0	1.6	7.1
Cc1ccc(CNC(=O)C2CCN(S(=O)(=O)c3c(C)noc3/C=C/c3ccco3)CC2)cc1	4.9	-47.5*	-10.2	-1.2	-0.4	8.6
COCC(=O)N1C[C@H]2CON(C)[C@H]2C[C@H]1c1cccc(-c2ccccc2OC)c1	/	/	/	-30.6*	/	/
Cc1nc2c(-c3ccccc3)c(C)nn2c(C)c1CCC(=O)O	-0.6	2.7	-1.4	-8.0	0.2	-0.9
CN(C(=O)COC(=O)c1cccnc1Nc1ccccc1F)C1CCS(=O)(=O)C1 (stereo unspecified)	-2.0	-30.6*	-2.2	-2.7	-1.5	-0.4
COc1cccc(NC(=O)CCNS(=O)(=O)c2ccc(Br)s2)c1	6.7	-36.7*!	5.9	-1.0	-1.4	3.2
CSC1=NSC2=NC(=O)/C(=C\c3coc4ccccc4c3=O)C(=N)N12	18.5	-47.6*	4.2	-6.4	120.9*	305.8*
Cc1ccc(O)c(C=Nc2cc(C)ccc2O)c1	3.0	-35.2*	-3.6	23.0	-0.3	4.5
COc1cccc(-c2nc(SCC(=O)NCC3CCCO3)c(-c3ccc(Cl)cc3)[nH]2)c1 (stereo unspecified)	-1.6	-56.4*	-3.6	-18.6	2.3	1.7
COc1cccc(NS(=O)(=O)c2c(C(=O)N3CCCCCC3)c(C)n(C)c2C)c1	32.9*	43.7	18.2	-1.1	-1.1	1.5
O=C(OCc1ccc(Cl)c(Cl)c1)c1ccccc1Oc1ccccc1	/	/	/	-24.8	/	/
Fc1ccc(F)c(Nc2c3c(nc4ccc(Cl)cc24)CCC3)c1	43.3*	-7.2	-4.4	-5.8	-1.1	3.5
O=C(Nc1ccc(Cc2ccncc2)cc1)C1CCC(N2C(=O)C3CCCCC3C2=O)CC1 (stereo unspecified)	1.0	-38.6*	-5.8	-0.7	0.2	9.0
Cc1ccccc1NS(=O)(=O)c1ccc(Br)s1	9.7	-21.3	1.1	-2.5	-1.8	49.9*
Cc1c(C)c2ccc(OCC(=O)NC3CC(C)(C)NC(C)(C)C3)c(C)c2oc1=O	/	/	/	23.8	/	/
COc1ccc(-c2[nH]c(-c3ccccc3)nc2SCC(=O)Nc2nccs2)cc1	0.6	-4.2	-2.5	-0.9	-0.4	-4.2
CC(=O)Nc1cc[n+](C(C)C(=O)c2ccc(Cl)cc2)cc1 (stereo unspecified)	-0.7	-3.3	-8.9	-0.4	0.0	4.0
Cc1cc(NC(=O)CCc2ccc(C)o2)no1	0.2	-41.8*	-8.8	2.2	0.3	1.4
Cc1c(C(=O)Nc2cccc(F)c2)sc2nc(-c3cc4ccccc4oc3=O)[nH]c(=O)c12	4.1	-35.8*	3.9	6.8	0.0	-0.9
Cc1ccc(N=C2SC(C(=O)O)CC(=O)N2C)cc1C (stereo unspecified)	34.4*	-4.7	6.9	-2.2	0.7	1.4
SMILES	TRHR PAM	D1 antagonist	D1 PAM	LDHA block	TRHR ag	D1 agonist
CC(C)(C)c1ccc(C(=O)/C=C/c2cccc([N+](=O)[O-])c2)cc1	/	/	/	1.2	/	/
Cc1cccc(CNC(=O)c2ccc3nc(Cc4ccccc4)oc3c2)c1	-0.9	-31.4*	-3.7	0.4	1.3	31.0*
COc1cc(Cl)c(CN2CCC(CO)(CCOc3ccccc3)CC2)cc1OC	12.9	-1.5	-6.9	1.2	-0.2	13.4
CC(C)(C)c1ccc(C(=O)N(C2CCCCC2)C2CCCCC2)cc1	/	/	/	7.3	/	/
Cc1cc(C(=O)CN2C(=O)NC(C)(CC(C)C)C2=O)c(C)n1-c1ccc2c(c1)OCO2 (stereo unspecified)	-6.2	-45.5*	-3.9	-1.6	0.1	4.7
CCN1CCCC1CN=Cc1c(O)n(-c2ccccc2)c(=O)c2ccccc12 (stereo unspecified)	9.0	-78.0*	-7.8	0.5	-0.2	1.3
COc1ccccc1-c1nc(SCc2cc(=O)n3c4c(sc3n2)CCCC4)n[nH]1	/	/	/	-32.8*	/	/
COc1ccccc1NC(=O)CSc1n[nH]c(-c2cccnc2)n1	-0.4	5.3	1.1	-0.6	0.2	0.0
C/C(CC(C)C)=N\NC(=O)CCC(=O)N/N=C(\C)CC(C)C	/	/	/	0.0	/	/
CC(C)(C)OC(=O)N1CCC(c2c(C(=O)NCc3cccc(Cl)c3)cnn2-c2ccc(F)cc2)CC1	2.1	-42.6*	-9.1	-0.1	1.7	2.3
CCN1CCN(c2c(/C=C3\SC(=S)N(Cc4ccco4)C3=O)c(C)c(C#N)c(=O)n2C)CC1	32.2*	-4.2	-5.5	-5.2	-0.6	234.9*
O=c1oc2c(CN3CCN(CCO)CC3)c(O)ccc2cc1-c1ccccc1	-1.6	-3.5	-0.6	-11.6	2.2	-0.7
O=C(Nc1cc(Cl)ccc1O)c1snnc1-c1ccccc1	-8.5	-38.7*	-2.9	-3.7	3.5	19.4
CC1=C/C(=N\NC(=S)Nc2ccc(F)cc2)CC1	/	/	/	-2.7	/	/
O=S(=O)(c1cccs1)N1CCC(Cc2ccccc2)CC1	-10.7	-42.4*	-0.4	-1.8	0.7	10.8
Cn1c(=O)c2c(nc(NCCCO)n2CCc2ccccc2)n(C)c1=O	6.0	1.8	2.1	-5.1	-0.2	1.0
CCn1ccc2cc(S(=O)(=O)N3CCCN(C(=O)Nc4ccccc4F)CC3)ccc21	-6.6	-7.1	1.9	-8.9	-0.5	0.4
COCC(=O)N/N=C\c1ccc(OC/C=C/c2ccccc2)c(OC)c1	-1.7	1.2	0.9	0.4	-0.6	3.3
O=C(OCCN1C(=O)c2cccc3c(N4CCOCC4)ccc(c23)C1=O)c1ccccc1Cl	12.3	-24.9	24.2	-7.1	0.3	167.4*
CCN(CC)C(=O)COc1ccc(-c2noc(-c3ccccc3)n2)cc1OC	/	/	/	12.2	/	/
O=S(=O)(c1ccc(F)cc1F)N1CCN(Cc2cccc3cccnc23)CC1	/	/	/	0.3	/	/
O=C(c1ccccc1)c1ccc(OCC(O)CNCc2ccc(Cl)cc2)cc1 (stereo unspecified)	13.3	-2.5	4.8	-6.6	-1.3	74.9*
O=C(c1ccco1)N1CCN(c2nc(-c3ccc(F)cc3)cs2)CC1	2.8	-41.7*	-5.8	-6.8	0.2	1.7
CCn1ccnc1CN1CCN(CC=C(C)C)C(CCO)C1 (stereo unspecified)	31.3*	-10.2	-3.5	-3.5	0.0	0.3
CN1CCN(S(=O)(=O)c2ccc(Sc3ccc4ccccc4c3)nc2)CC1	/	/	/	4.3	/	/

Compound activity deposited in PubChem BioAssay by National Center for Advancing Translational Sciences (NCATS).
